Measurements from PubChem BioAssay (EPA / NIEHS).
Inconclusive results are not listed. Calls of active or inactive are those of the source. Rule for the calls: active = hit-call score of the fitted dose curve at least 0.9, where 1 is the maximum; inconclusive = response in the unintended direction; inactive = score below 0.9.

Columns and labels:
[1] = ATG_XTT_Cytotoxicity: Cytotoxicity Assessment in the Attagene TRANS-FACTORIAL HepG2 Assay (AID 2283584)
How it was run: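 HepG2 cells transiently transfected with GAL4-UAS multiple reporter units, dosed 24 h; cytotoxicity read by XTT as loss of signal versus DMSO baseline.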

[2] = biological target: Cellular tumor antigen p53 (Homo sapiens) (UniProt P04637); test: TOX21_p53_BLA_p2_ratio: Tox21 HCT-116 p53 Agonism Beta-lactamase Assay, Ratio, Phase 2 (AID 2283592)
Cellular tumor antigen p53 (Homo sapiens), sequence (P04637 whole entry, looked up): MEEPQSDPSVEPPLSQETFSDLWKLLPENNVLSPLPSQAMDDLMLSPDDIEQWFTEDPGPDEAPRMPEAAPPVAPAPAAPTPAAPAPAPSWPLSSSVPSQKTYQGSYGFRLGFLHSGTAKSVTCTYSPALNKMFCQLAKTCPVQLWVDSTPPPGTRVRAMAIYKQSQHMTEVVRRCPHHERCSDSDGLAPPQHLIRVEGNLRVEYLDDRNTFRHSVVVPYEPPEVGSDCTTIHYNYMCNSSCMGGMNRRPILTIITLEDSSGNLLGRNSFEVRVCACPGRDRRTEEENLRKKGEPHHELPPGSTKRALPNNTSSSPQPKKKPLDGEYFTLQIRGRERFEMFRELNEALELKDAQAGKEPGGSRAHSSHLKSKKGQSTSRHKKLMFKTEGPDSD
How it was run: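 HCT-116 cells with p53-responsive beta-lactamase reporter, 4000 cells/well, preincubated 5 h, then compound in DMSO (217-fold dilution) for 16 h at 37C. CCF4-AM substrate 2 h at room temperature; 460/530 nm emission ratio fitted upward versus DMSO.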

[3] = TOX21_p53_BLA_p3_viability: Viability Assessment in the Tox21 HCT-116 p53 Agonism Beta-lactamase Assay, Phase 3 (AID 2283593);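 note: cells exposed to compound for 16 h before reading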
How it was run: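 HCT116 cells, 4000/well, dosed 5 h after plating by pin transfer (217-fold dilution from DMSO stock) and incubated 16 h at 37C, 5% CO2. Viability read as ATP luminescence with CellTiter-Glo after 30 min at room temperature.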

[4] = biological target: Cellular tumor antigen p53 (Homo sapiens) (UniProt P04637); test: TOX21_p53_BLA_p3_ratio: Tox21 HCT-116 p53 Agonism Beta-lactamase Assay, Ratio, Phase 3 (AID 2283596)
How it was run: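 HCT116 p53-bla cells (4000/well) given compound in DMSO (217-fold dilution) after 5 h, incubated 16 h at 37C. CCF4-AM substrate 2 h at room temperature; 460/530 nm emission ratio, gain fitted against DMSO.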

[5] = TOX21_p53_BLA_p4_viability: Viability Assessment in the Tox21 HCT-116 p53 Agonism Beta-lactamase Assay, Phase 4 (AID 2283597);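 note: hits lower the luminescence signal meaning cytotoxicity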
How it was run: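 HCT-116 p53-bla cells, 4000/well, dosed after 5 h attachment and incubated 16 h at 37 °C, 5% CO2. Viability from CellTiter-Glo ATP luminescence after 30 min at room temperature, taken after the beta-lactamase read; loss of signal indicates cytotoxicity.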

[6] = biological target: Cellular tumor antigen p53 (Homo sapiens) (UniProt P04637); test: TOX21_p53_BLA_p5_ratio: Tox21 HCT-116 p53 Agonism Beta-lactamase Assay, Ratio, Phase 5 (AID 2283599)
How it was run: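 HCT-116 p53-bla cells (4000/well) plated 5 h, dosed with compound (217-fold DMSO dilution) for 16 h at 37 C; CCF4-AM substrate 2 h at room temperature. Activity is the 460/530 nm emission ratio (405 nm excitation), fitted in gain-of-signal direction versus DMSO.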

[7] = TOX21_p53_BLA_p5_viability: Viability Assessment in the Tox21 HCT-116 p53 Agonism Beta-lactamase Assay, Phase 5 (AID 2283600)
How it was run: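 HCT-116 p53 beta-lactamase reporter cells, 4000/well, were exposed to compound (pin transfer, 217-fold dilution) for 16 hours at 37C. Cellular ATP was read by CellTiter-Glo luminescence after 30 min at room temperature.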

[8] = biological target: Cellular tumor antigen p53 (Homo sapiens) (UniProt P04637); test: TOX21_p53_BLA_p4_ratio: Tox21 HCT-116 p53 Agonism Beta-lactamase Assay, Ratio, Phase 4 (AID 2283601)
How it was run: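 HCT-116 p53 beta-lactamase reporter cells (4000/well) preincubated 5 h, then compound (217-fold dilution of DMSO stock) for 16 h at 37C. CCF4-AM substrate added 2 h at room temperature; 460/530 nm emission ratio fitted upward versus DMSO.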

[9] = TOX21_p53_BLA_p2_viability: Viability Assessment in the Tox21 HCT-116 p53 Agonism Beta-lactamase Assay, Phase 2 (AID 2283591);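 note: compound exposure lasted 16 h at 37 °C; actives lower the ATP signal meaning cytotoxicity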
How it was run: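 HCT116 p53-bla cells, 4000/well, dosed after 5 h plating (217-fold dilution of DMSO stocks) and incubated 16 h at 37C. Viability taken as cellular ATP by CellTiter-Glo luminescence after 30 min RT; signal loss marks cytotoxicity.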

Measured: outcome

CS(C)=O
not listed: [9]
inactive: all other assays above

Cc1cc(S(=O)(=O)O)ccc1N=Nc1c(O)ccc2ccccc12
inactive: [1] | [2] | [4] | [7]

Cc1occc(=O)c1OC(=O)C(C)C
inactive: [1] | [2] | [3] | [4]

C[Si]1(C)O[Si](C)(C)O[Si](C)(C)O1
inactive: [1] | [9] | [4] | [8]

CCCCCCCCSCCO
inactive: [1] | [9] | [6]

O=[N+]([O-])c1cccc(Cl)c1
not listed: [5] | [7] | [9]
inactive: all other assays above

CCCCCCC(CO)CCCC (stereo unspecified)
inactive: [1] | [2] | [4] | [6] | [8]

CCCOC(=O)c1c(Cl)c(Cl)c(Cl)c(Cl)c1C(=O)OCCC
inactive: [1] | [2]

CCC1(C)NC(=O)NC1=O (stereo unspecified)
inactive: [9] | [2] | [3]

C=CC(=O)OCCC#N
inactive: [1] | [3] | [6] | [7] | [8]

CCCCCCCC(=O)OCCCCCC
inactive: [1] | [3] | [6] | [7] | [8]

O=C(O)CCCCCCCCCCCC(=O)O
not listed: [1] | [8]
inactive: all other assays above

CC(=O)C1(C)CC2=C(CCCC2(C)C)CC1C (stereo unspecified)
not listed: [1] | [7]
inactive: all other assays above

COc1cc(CCC(C)=O)ccc1O
inactive: [1] | [3] | [6]

OCC(O)c1ccccc1 (stereo unspecified)
inactive: [1] | [3] | [5] | [6] | [8]

c1ccc2[nH]cnc2c1
not listed: [1] | [7]
inactive: all other assays above

COC(=O)Nc1ccc(Cl)c(Cl)c1
not listed: [1] | [5]
inactive: all other assays above

CCCC(=O)C(CC)Sc1ccoc1C (stereo unspecified)
not listed: [2] | [6] | [9]
inactive: all other assays above

CCCCOC(=O)CCCCCCCC(=O)OCCCC
inactive: [1] | [2] | [6]

O=C(O)c1cc(C(=O)O)cc([N+](=O)[O-])c1
inactive: [1] | [8]

COC(=O)c1cccnc1
not listed: [1]
inactive: all other assays above

O=C(Nc1ccc2c(c1)Cc1ccccc1-2)C(F)(F)F
not listed: [1] | [5]
inactive: all other assays above

N#Cc1ccc(CC(=O)c2cccc(C(F)(F)F)c2)cc1
inactive: [1] | [4] | [6] | [7] | [8]

CN(C)C(=S)SC(=S)N(C)C
not listed: [1] | [7]
inactive: all other assays above

CC[N+](C)(CC)CC
inactive: [1] | [2] | [6] | [8]

CC1=CC[C@@]23C[C@@H]1C(C)(C)[C@@H]2CC[C@H]3C
inactive: [1] | [7]

Nc1ccccc1[N+](=O)[O-]
not listed: [1] | [5]
inactive: all other assays above

CCCC(=O)OCCc1ccccc1
inactive: [1] | [4] | [6] | [8]

CN(C)CCOC(C)(c1ccccc1)c1ccccn1 (stereo unspecified)
not listed: [2] | [3] | [9]
inactive: all other assays above

CC(C)(CO)[C@@H](O)C(=O)NCCC(=O)O
inactive: [1] | [4] | [6] | [8]

CC(C)Nc1nc(N)nc(Cl)n1
inactive: [1] | [8]

CCc1ccc(O)c(OC)c1
inactive: [1] | [3] | [6]

COS(=O)(=O)O
inactive: [1] | [7] | [8]

CS(=O)(=O)c1ccc(C2=C(c3ccccc3)C(=O)OC2)cc1
inactive: [1] | [7] | [8]
